Values joined by “and” are separate entries in the source; they are usually repeats but may differ in a detail not shown here. Equal values may be shown once. Results filed as inconclusive are left out. Values without a mark were called inactive. Active and inactive are the calls of the source. Unless noted, calls follow the shape of the dose curve; as a rule, active = well fitted curve in the direction sought with a large enough effect; inconclusive = small, poorly fitted or top-dose-only effect, or another doubt; inactive = no such curve, though single readings can be large; an effect the other way counts as inactive or inconclusive.

Test [1] deals with Cellular tumor antigen p53 (Homo sapiens) (UniProt P04637). The test can be described thus: Primary qHTS for small molecule compounds that upregulate eGFP-tagged delta133p53alpha (in N-terminal) cells. (AID 2060322). Also: nearly all actives have a fitted effect of over 75% in size. Also: potency is read from the fitted curve at half-maximal effect.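 As to activation: cells pre-induced with doxycycline then dosed without doxycycline; series mostly up to about 56 µM; 0% = DMSO vehicle and 100% = reference activator.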 The settings on record: NCI-H358 eGFP-delta133p53alpha fluorescence, 24 h; activation: active compounds read high. The essentials:
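NCI-H358 cells pre-induced 24 h with 10 ng/ml doxycycline for eGFP-delta133p53alpha, plated dox-free and exposed 24 h at 37C to titrated compounds. Fixed, Hoechst-stained; gated GFP peak intensity by laser scanning cytometry, normalized to DMSO (0%) and 57.5 uM 5-azacytidine (100%).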

Test [2] is described as follows: BET inhibitor-based combinations targeting novel dependencies in MECOM-rearranged (r) AML: MV-4-11 cell line (AID 2202233). Also: nearly all actives have a fitted effect of over 45% in size. Also: potency is read from the fitted curve at half-maximal effect. The method, boiled down:
(§1)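 Cells were plated at 500 per well and exposed to each drug across an 11-point dose range for 48 hr at standard incubator conditions. Viability was read by CellTiter-Glo luminescence, and activity was expressed as AUC and per-cell-line Z-transformed AUC.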

Test [3] is described as follows: BET inhibitor-based combinations targeting novel dependencies in MECOM-rearranged (r) AML: HNT-34 cell line (AID 2202234). Also: nearly all actives have a fitted effect of over 35% in size. Also: potency is read from the fitted curve at half-maximal effect. The method, boiled down:
as §1

Test [4] in a line: BET inhibitor-based combinations targeting novel dependencies in MECOM-rearranged (r) AML: AML-191 cell line (AID 2202236; also: nearly all actives have a fitted effect of over 35% in size; also: potency is read from the fitted curve at half-maximal effect). The essentials:
(§2)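 500 cells/well; 11-pt dose curve; 48 h, standard incubator; CellTiter-Glo luminescence after 15 min RT; DMSO/empty-well normalization; AUC plus Z-AUC (mean-centered within each line).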

Test [5] in a line: BET inhibitor-based combinations targeting novel dependencies in MECOM-rearranged (r) AML: AML-194 cell line (AID 2202237; also: nearly all actives have a fitted effect of over 40% in size; also: potency is read from the fitted curve at half-maximal effect). The essentials:
as §2

The nature of test [6]: BET inhibitor-based combinations targeting novel dependencies in MECOM-rearranged (r) AML: UCSD-AML1 cell line (AID 2202235). Also: nearly all actives have a fitted effect of over 40% in size. Also: potency is read from the fitted curve at half-maximal effect. The essentials: as §1
In test [7] the target is Cellular tumor antigen p53 (Homo sapiens) (UniProt P04637). In words: Primary qHTS for small molecule compounds that upregulate eGFP-tagged delta133p53alpha (in C-terminal) cells. (AID 2060324). Also: potency is read from the fitted curve at half-maximal effect. The essentials: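 Doxycycline (100 ng/ml, 24 h) first induced the eGFP fusion in NCI-H358 C-terminal-tag cells. Washed-out cells then received titrated compounds for 24 h at 37 °C before paraformaldehyde fixation, Hoechst staining and cytometric GFP quantification.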
(In general: qHTS replaces the single test concentration by a dilution series.)

In test [8] the target is Aldehyde dehydrogenase, mitochondrial (Homo sapiens) (UniProt P05091). The test can be described thus: qHTS for Inhibitors of the Aldehyde Dehydrogenase Family (ALDH2) Validation screens (AID 2061302; active = well fitted inhibition curve with a large enough effect; title and protocol of this record describe different tests;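 also: plate controls were DMSO vehicle for no effect and maximal DPI positive control response for full effect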).
Test [9] has as its target Retinaldehyde dehydrogenase 3 (Homo sapiens) (UniProt P47895). In words: qHTS for Inhibitors of the Aldehyde Dehydrogenase Family (ALDH1A3) Validation screen (AID 2061312). Also: % is scaled to controls: 0 for no effect and ±100 for the full control effect; nearly all actives have a fitted effect of over 45% in size.

Cellular tumor antigen p53 (Homo sapiens), sequence (P04637 whole entry, looked up, the tested form may be a part): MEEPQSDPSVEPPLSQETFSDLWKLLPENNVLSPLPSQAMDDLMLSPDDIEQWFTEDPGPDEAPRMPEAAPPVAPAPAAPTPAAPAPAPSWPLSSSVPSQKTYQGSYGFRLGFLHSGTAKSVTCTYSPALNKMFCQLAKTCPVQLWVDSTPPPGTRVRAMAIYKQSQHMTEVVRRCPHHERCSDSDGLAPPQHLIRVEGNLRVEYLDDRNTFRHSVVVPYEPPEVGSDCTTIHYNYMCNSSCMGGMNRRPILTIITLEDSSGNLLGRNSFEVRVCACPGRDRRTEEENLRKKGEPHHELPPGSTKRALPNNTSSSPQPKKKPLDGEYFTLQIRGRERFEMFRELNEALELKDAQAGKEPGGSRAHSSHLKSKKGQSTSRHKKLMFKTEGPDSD

Consider `CN1CCN(c2cc(C(=O)Nc3ccc4c(c3)-c3c(c(C(N)=O)nn3-c3ccc(F)cc3)CC4)c(Cl)cn2)CC1`, for which, in test [1], the activation was 10.2%. In addition, the Potency in test [2] was 7.42 µM (active); in [3], 7.42 µM (active); in test [4], 8.33 µM (active); in test [5] it was 8.33 µM (active).
Consider `Cc1cc2c(F)c(Oc3ncnn4cc(OC[C@@H](C)O)c(C)c34)ccc2[nH]1`, for which, in test [1], the activation is -34.1%. Also, the Potency result in [6] was “inactive”.
Take `CCCCCCCc1ccc(CCc2cccc(O)c2C(=O)O)cc1`: the activation in [1] is -21.9% and 7.82%. For the same compound, the Potency result in test [5] is “inactive”.
In the case of `S=P(N1CC1)(N1CC1)N1CC1`, in [1], the activation is 31.6%. The Potency in test [2] was 20.9 µM (active); in test [4] it was 26.3 µM (active). In addition, the Potency entry in test [6] is “inactive”.
Regarding `O=C(c1ccc(F)cc1)N1CCC[C@H](c2nc(-c3ccc(F)cc3)no2)C1`, the activation in test [1] is 6.17%. The Potency in test [2] is 18.6 µM (active). Moreover, in [6], the Potency entry was “inactive”.
On to `Nc1nc(N)c2nc(-c3cccc(O)c3)c(-c3cccc(O)c3)nc2n1`, for which the Potency is 24.3 µM (active) in [1] and 18.6 µM (active) in test [4]. Further, the Potency result in test [3], in test [6] and in [5] was “inactive” throughout.
For `CCc1c(O)cc(O)c(C(=O)c2ccc(OCCN3CCOCC3)c(OC)c2)c1CC(=O)N(CCOC)CCOC`, the activation in test [1] is 38.5%. Moreover, in test [3], the Potency was 0.662 µM (active).
`COc1cc2ncnc(Nc3cccc(Br)c3)c2cc1OC`: the activation in test [1] is 29.9%. The results for the Potency in test [3], in test [6] and in test [4] were 9.34 µM (active), 20.9 µM (active) and 20.9 µM (active), respectively.
Take `Cc1nc2ccc(C(=O)N3CCC4(CC3)CC(=O)c3c(cnn3C(C)C)C4)cc2[nH]1`: in test [1], the activation was 23%. For the same compound, the Potency result in test [6] and in [5] was “inactive” throughout.
For the compound `CC(=O)O[C@]1(C(C)=O)CC[C@H]2[C@@H]3C=C(C)C4=CC(=O)CC[C@]4(C)[C@H]3CC[C@@]21C`, in test [1], the activation is -26.8%. In addition, the Potency in test [3] is 18.6 µM (active). Moreover, the Potency result in test [6] is “inactive”.
`CCCCc1oc2ccccc2c1C(=O)c1cc(I)c(OCCN(CC)CC)c(I)c1`: the activation in test [1] is -16.4% and -32.6%. Besides, the Potency in test [2] is 18.6 µM (active); in test [6], 23.5 µM (active); in test [4], 20.9 µM (active).
In the case of `COc1cc2ncnc(Nc3cc(Br)c(O)c(Br)c3)c2cc1OC`, in [1], the activation is 26.5%. In addition, the Potency in test [2] was 7.42 µM (active); in [6] it was 26.3 µM (active).
The like results for `O=C(NCCCNc1nc(Nc2cccc(NC(=O)N3CCCC3)c2)ncc1I)c1cccs1` were, in that order, 9.72%, 0.662 µM (active) and 5.25 µM (active).
Take `CN=c1nc(-c2ccccc2)n(-c2ccccc2)s1`: the Potency result in [7] is “inactive”.
Regarding `Cn1cncc1[C@@](N)(c1ccc(Cl)cc1)c1ccc2c(c1)c(-c1cccc(Cl)c1)cc(=O)n2C`, in [1], the activation is 15.2%. For the same compound, in [3], the Potency is 0.0021 µM (active).
Regarding `O=C1CSC(=O)N1C(CCc1ccncc1)COc1ccc(-c2cccc([N+](=O)[O-])c2)cc1` (centres undefined), the activation in test [1] was -7.57%. Besides, in test [2], the Potency is 16.6 µM (active). Moreover, the Potency result in [6] was “inactive”.
For `Cc1ccc(NC(=O)c2ccc(CN3CCN(C)CC3)cc2)cc1Nc1nccc(-c2cccnc2)n1`, in [1], the activation is -19.4% and -18.4% and -2.86%. In addition, the Potency entry in test [6] was “inactive”.
`CC(C)C[C@H](CC(=O)O)C(=O)N[C@@H](Cc1c[nH]c2ccccc12)C(=O)N[C@@H](C)c1ccccc1`: the activation in test [1] is -21.8%. The Potency result in test [2] was “inactive”. In addition, the Potency in [5] was 18.6 µM (active).
Turning to `COC(=O)C1C2CC3c4[nH]c5cc(OC)ccc5c4CCN3CC2CC(OC(=O)c2cc(OC)c(OC)c(OC)c2)C1OC` (centres undefined), the activation in test [1] is 4.12%. The Potency in [2] is 20.9 µM (active). Moreover, in test [6], the Potency entry was “inactive”.
For the compound `CC[C@H](C)n1cc(C)c2c(C(=O)NCc3c(C)cc(C)[nH]c3=O)cc(-c3ccc(N4CCNCC4)nc3)cc21`, the activation in test [1] was -13%. The Potency in test [2] is 18.6 µM (active). Further, the Potency entry in test [5] was “inactive”.
Turning to `CN[C@@H](C)C(=O)N[C@H]1CCCC[C@H]2CC[C@@H](C(=O)N[C@@H](c3ccccc3)c3cn(CCCCc4ccc(CCCCn5cc([C@@H](NC(=O)[C@@H]6CC[C@@H]7CCCC[C@H](NC(=O)[C@H](C)NC)C(=O)N76)c6ccccc6)nn5)cc4)nn3)N2C1=O`, the activation in [1] is 16.4%. The Potency result in test [3] is “inactive”. In test [6], the Potency was 0.0037 µM (active).
Consider `COc1ccc(CC2SC(=O)NC2=O)cc1C(=O)NCc1ccc(C(F)(F)F)cc1` (centres undefined), for which the activation in [1] was -5.55%. In addition, the Potency entry in test [6] and in test [4] was “inactive” throughout.
Consider `Cc1ccc(NC(=O)c2ccc(CN3CCN(C)CC3)cc2)cc1Nc1nc(-c2cccnc2)cs1`, for which the activation in test [1] was 4.59%. In test [3], the Potency was 5.25 µM (active). Moreover, the Potency entry in test [6] was “inactive”.
`O=[N+]([O-])c1ccc2c(c1)S(=O)(=O)C=C2`: in test [7], the Potency was 30.1 µM (active).
Consider `O=C(O)c1c(Cl)c(Cl)c(Cl)c(Cl)c1-c1c2cc(I)c(=O)c(I)c-2oc2c(I)c(O)c(I)cc12`, for which the activation in test [1] is -18.2%. For the same compound, the Potency result in [2] was “inactive”. The Potency in [6] was 5.9 µM (active).
The matching figures for `CCOC(CN1C(=O)[C@](CC(=O)Nc2ccc(C)cc2)(NC(=O)Nc2ccc(C)cc2)c2ccccc21)OCC`: 0.237%, 23.5 µM (active) and “inactive”.
In the case of `C[N+](C)([O-])CCNc1ccc(NCC[N+](C)(C)[O-])c2c1C(=O)c1c(O)ccc(O)c1C2=O`, the activation in test [1] is 9.32%. Also, the Potency in test [2] is 0.468 µM (active); in [6] it was 9.34 µM (active).
With `CCN(CC)CCCCNc1nc2cc(Cl)c(Cl)cc2nc1-c1ccc(-c2cccs2)s1`, the Potency in test [1] was 6.85 µM (active); in test [4] it was 26.3 µM (active).
Regarding `O=C(O)c1ccc(-c2c[nH]c3ncc(-c4ccccc4)cc23)cc1C1CCCC1`, in test [1], the activation was -17.5%. Also, the Potency in [2] was 2.95 µM (active). Moreover, the Potency result in test [6] was “inactive”.
Turning to `CCOc1cc(N)c(Cl)cc1C(=O)NCC1CN(Cc2ccc(F)cc2)CCO1` (centres undefined), the activation in [1] is -2.82% and 4.36%. Besides, the Potency entry in test [3] and in test [6] was “inactive” each time.
For the compound `C1CCC(C(CC2CCCCN2)C2CCCCC2)CC1` (centres undefined), in test [1], the activation was 21.8%. Further, the Potency was 8.33 µM (active) in test [2], 7.42 µM (active) in [3], 9.34 µM (active) in [4] and 7.42 µM (active) in test [5].
Regarding `Cc1cccc(CN2CCN(C(c3ccccc3)c3ccc(Cl)cc3)CC2)c1` (centres undefined), in [1], the activation was 5.02% and 0.39%. Further, the Potency in test [2] is 20.9 µM (active). The Potency result in test [4] and in test [5] was “inactive” each time.
For the compound `COc1cc(C(=O)NC2CCN(C)CC2)ccc1Nc1ncc2c(n1)N(C1CCCC1)CCC(=O)N2C(C)C`, the activation in test [1] is 7.36%. Moreover, the Potency in test [2] was 6.61 µM (active); in test [3], 16.6 µM (active); in test [4] it was 18.6 µM (active); in test [5], 23.5 µM (active).
For `CNCCC(Oc1ccccc1OC)c1ccccc1` (centres undefined), the Potency entry in test [7], in test [8] and in test [9] was “inactive” each time.
